# According to PubChem BioAssay (NCI):
# About 83,000 compounds went through this panel and 20% of them were active in at least one assay; those are over-represented in the sample as a whole.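 Compound tested at a single concentration for 48 hours in 96-well plates; a percent growth value below 10 was scored as active.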 Values without a mark were called inactive. Active and inactive are the calls of the source.
# Tested on: HS 578T breast
# Experiment: NCI-60 one-dose screen, 48 h (100 = growth as untreated, 0 = no growth, -100 = all killed)
# Settings: 10 µM unless noted
row,Structure (SMILES),growth
1,Cn1c(=O)cc2c3c(c(NCCCO)ccc31)C(=O)c1ccccc1-2,60.2%
2,O=C(OC(CO)C(=O)NC12CC3CC(CC(C3)C1)C2)c1ccc(Cl)cc1 (stereo not drawn),99.5%
3,N#Cc1nc(-c2ccc(F)cc2)oc1S(=O)(=O)N1CCCCC1,95.6%
4,COC1/C=C/OC2(C)Oc3c(C)c(O)c4c(O)c(c(/C=N/Nc5ccc([N+](=O)[O-])cc5[N+](=O)[O-])c(O)c4c3C2=O)NC(=O)C(C)=C/C=C/C(C)C(O)C(C)C(O)C(C)C(OC(C)=O)C1C (stereo not drawn),20%
5,O=C1c2c(c3c4ccccc4[nH]c3c3ccc4ccccc4c23)C(=O)N1CCN1CCOCC1,62.5%
6,NC(=O)c1cc(I)ccc1NC(=O)/C=C/c1ccccc1,-12.8% (active)
7,COC(=O)c1c2c(c(C)[n+]([O-])c1C)C(=O)C(NCc1cccc(OC)c1)=CC2=O,82.7%
8,COc1ccc(CNc2c3ccccc3nc3ccccc23)cc1,58%
9,N=C(N)c1ccc(-c2ccc(-c3ccc(Cl)c(Cl)c3)s2)nc1,67.6%
10,Nc1c(C(=O)Nc2ccccc2F)sc2nc3c(cc12)CCCC3,48.9%
11,Cc1ccc2c(n1)C(=O)C(Br)=C(C1CCCC1)C2=O,93.1%
12,N#CC1=C(N)Oc2c(sc3c(Br)cccc23)C1c1ccc(Cl)cc1 (stereo not drawn),26.4%
13,COc1ccc(/C=C(\C#N)n2nnc3cc(F)c(F)cc32)cc1,92.1%
14,COc1cc(NS(=O)(=O)c2ccc(-c3cnc(C4CC4)o3)cc2)ccc1F,8.89% (active)
15,CN1CCN(c2cc(Nc3cc(C4CC4)[nH]n3)nc(Nc3ccc(CC(=O)NCc4cccc(F)c4)cc3)n2)CC1,-6.93% (active)
16,O=C(Nc1cccc2ccccc12)NC1CC1,108%
17,CN(C)CC(C)(C)C(=O)/C=C/c1ccccc1,-2.87% [25 µM] (active)
18,COc1ccc(-c2nn(-c3cccc(Cl)c3)cc2-c2cc(-c3ccc(Br)cc3)nc(N)n2)cc1,99.7%
19,COc1cc2c(c(OC)c1OC)CCC(c1cccc(NC(=O)c3ccc(Br)cc3)c1)O2 (stereo not drawn),90.4%
20,CCOC(=O)C#Cc1c(C(=O)OCC)nnn1Cc1ccc([N+](=O)[O-])cc1,91.2%

row,Structure (SMILES),growth
1,O=C(N/N=C/c1c(Cl)cccc1Cl)c1cccnc1Nc1cccc(C(F)(F)F)c1,112%
2,C#COc1cccc(Nc2c(C#N)cnc3ncc(NC(=O)CCl)cc23)c1,66.8% [6.25 µM]
3,CC(C)(Sc1cc(C(C)(C)C)c(O)c(C(C)(C)C)c1)Sc1cc(C(C)(C)C)c(OC(=O)CCCC(=O)O)c(C(C)(C)C)c1,80.1%
4,COc1c(B(O)O)cccc1-c1cc(C)c2c(ccc3[nH]ncc32)n1,8.78% (active)
5,CCOC(=O)C1=C(N)Oc2c(sc3c(F)cccc23)C1c1ccc(O)cc1 (stereo not drawn),31.9%
6,OCCn1cc(-c2nc(-c3c[nH]c4ncccc34)cs2)c2cc(F)ccc21,70.9%
7,O=C(/C=C/c1cccs1)Nc1ncc(Cc2ccccc2F)s1,16%
8,COc1ccc(CN2c3ccccc3Sc3ccccc32)cc1F,16.9%
9,CCN1C(=O)N(CC)C2C1NN=c1s/c(=C\c3ccccc3F)c(=O)n12 (stereo not drawn),13.2%
10,CS(=O)(=O)Nc1cncc(-c2ccc3ncnc(Nc4cncc(Cl)c4)c3c2)c1,56.6%
11,C1CN(SSN2CCOCC2)CCO1,41% [100 µM]
12,CS(=O)(=O)c1ccc(-c2cnn3ccc(-c4cccc(S(=O)(=O)C5CC5)c4)nc23)cc1,45.5%
13,CN1C(=O)/C(=C\c2nc([P+](c3ccccc3)(c3ccccc3)c3ccccc3)c(N3CCOCC3)o2)SC1=S,90.4%
14,C=C(C)[C@@H]1CCC[C@]2(COS(=O)(=O)c3ccc(C)cc3)CC[C@]3(C)[C@@H](CC[C@@H]4[C@@]5(C)CCCNC(C)(C)[C@@H]5CC[C@]43C)[C@@H]12,61.4%
15,Clc1ccc2c(c1)C(c1c[nH]c3ccccc13)(c1c[nH]c3ccccc13)CCO2,76.6%
16,O=C(NCCNc1nccc(Nc2ccc(S(=O)(=O)Nc3ccccn3)cc2)n1)c1cccc([N+](=O)[O-])c1,108%
17,COc1cc2ncnc(Nc3ccc(S(=O)(=O)Nc4cc(C)on4)cc3)c2cc1OCCCN1CCN(c2ccc(F)cc2)CC1,90.7%
18,CN(C)CC1CCC(CN(C)C)C1=O (stereo not drawn),105%
19,N#CC1=C(N)Oc2c(ccc3ccccc23)C1c1ccccc1 (stereo not drawn),28.8%
20,Cc1ccc(NC(=O)c2sc3nc(C)c(Br)c(C)c3c2N)cc1,31.8%

# Tested on: NCI/ADR-RES ovarian
# Experiment: as above
# Settings: 10 µM unless noted
row,Structure (SMILES),growth
1,Cn1c(=O)cc2c3c(c(NCCCO)ccc31)C(=O)c1ccccc1-2,57.1%
2,O=C(OC(CO)C(=O)NC12CC3CC(CC(C3)C1)C2)c1ccc(Cl)cc1 (stereo not drawn),107%
3,COC1/C=C/OC2(C)Oc3c(C)c(O)c4c(O)c(c(/C=N/Nc5ccc([N+](=O)[O-])cc5[N+](=O)[O-])c(O)c4c3C2=O)NC(=O)C(C)=C/C=C/C(C)C(O)C(C)C(O)C(C)C(OC(C)=O)C1C (stereo not drawn),76.7%
4,O=C1c2c(c3c4ccccc4[nH]c3c3ccc4ccccc4c23)C(=O)N1CCN1CCOCC1,21.1%
5,NC(=O)c1cc(I)ccc1NC(=O)/C=C/c1ccccc1,-37.1% (active)
6,COC(=O)c1c2c(c(C)[n+]([O-])c1C)C(=O)C(NCc1cccc(OC)c1)=CC2=O,8.5% (active)
7,COc1ccc(CNc2c3ccccc3nc3ccccc23)cc1,38.8%
8,N=C(N)c1ccc(-c2ccc(-c3ccc(Cl)c(Cl)c3)s2)nc1,82.9%
9,Nc1c(C(=O)Nc2ccccc2F)sc2nc3c(cc12)CCCC3,24.7%
10,Cc1ccc2c(n1)C(=O)C(Br)=C(C1CCCC1)C2=O,97.1%
11,N#CC1=C(N)Oc2c(sc3c(Br)cccc23)C1c1ccc(Cl)cc1 (stereo not drawn),0.969% (active)
12,COc1ccc(/C=C(\C#N)n2nnc3cc(F)c(F)cc32)cc1,19.6%
13,COc1cc(NS(=O)(=O)c2ccc(-c3cnc(C4CC4)o3)cc2)ccc1F,15.3%
14,CN1CCN(c2cc(Nc3cc(C4CC4)[nH]n3)nc(Nc3ccc(CC(=O)NCc4cccc(F)c4)cc3)n2)CC1,94.4%
15,O=C(Nc1cccc2ccccc12)NC1CC1,111%
16,CN(C)CC(C)(C)C(=O)/C=C/c1ccccc1,-9% [25 µM] (active)
17,COc1ccc(-c2nn(-c3cccc(Cl)c3)cc2-c2cc(-c3ccc(Br)cc3)nc(N)n2)cc1,99.8%
18,COc1cc2c(c(OC)c1OC)CCC(c1cccc(NC(=O)c3ccc(Br)cc3)c1)O2 (stereo not drawn),84.1%
19,CCOC(=O)C#Cc1c(C(=O)OCC)nnn1Cc1ccc([N+](=O)[O-])cc1,96.3%

row,Structure (SMILES),growth
1,O=C(N/N=C/c1c(Cl)cccc1Cl)c1cccnc1Nc1cccc(C(F)(F)F)c1,31%
2,C#COc1cccc(Nc2c(C#N)cnc3ncc(NC(=O)CCl)cc23)c1,76.5% [6.25 µM]
3,CC(C)(Sc1cc(C(C)(C)C)c(O)c(C(C)(C)C)c1)Sc1cc(C(C)(C)C)c(OC(=O)CCCC(=O)O)c(C(C)(C)C)c1,78.7%
4,COc1c(B(O)O)cccc1-c1cc(C)c2c(ccc3[nH]ncc32)n1,83.3%
5,CCOC(=O)C1=C(N)Oc2c(sc3c(F)cccc23)C1c1ccc(O)cc1 (stereo not drawn),36.6%
6,OCCn1cc(-c2nc(-c3c[nH]c4ncccc34)cs2)c2cc(F)ccc21,82.6%
7,O=C(/C=C/c1cccs1)Nc1ncc(Cc2ccccc2F)s1,11.6%
8,COc1ccc(CN2c3ccccc3Sc3ccccc32)cc1F,2.82% (active)
9,CCN1C(=O)N(CC)C2C1NN=c1s/c(=C\c3ccccc3F)c(=O)n12 (stereo not drawn),6.01% (active)
10,CS(=O)(=O)Nc1cncc(-c2ccc3ncnc(Nc4cncc(Cl)c4)c3c2)c1,95.7%
11,CS(=O)(=O)c1ccc(-c2cnn3ccc(-c4cccc(S(=O)(=O)C5CC5)c4)nc23)cc1,71.8%
12,CN1C(=O)/C(=C\c2nc([P+](c3ccccc3)(c3ccccc3)c3ccccc3)c(N3CCOCC3)o2)SC1=S,90.5%
13,C=C(C)[C@@H]1CCC[C@]2(COS(=O)(=O)c3ccc(C)cc3)CC[C@]3(C)[C@@H](CC[C@@H]4[C@@]5(C)CCCNC(C)(C)[C@@H]5CC[C@]43C)[C@@H]12,-3.42% (active)
14,Clc1ccc2c(c1)C(c1c[nH]c3ccccc13)(c1c[nH]c3ccccc13)CCO2,92.2%
15,O=C(NCCNc1nccc(Nc2ccc(S(=O)(=O)Nc3ccccn3)cc2)n1)c1cccc([N+](=O)[O-])c1,104%
16,COc1cc2ncnc(Nc3ccc(S(=O)(=O)Nc4cc(C)on4)cc3)c2cc1OCCCN1CCN(c2ccc(F)cc2)CC1,107%
17,CN(C)CC1CCC(CN(C)C)C1=O (stereo not drawn),117%
18,N#CC1=C(N)Oc2c(ccc3ccccc23)C1c1ccccc1 (stereo not drawn),2.65% (active)
19,Cc1ccc(NC(=O)c2sc3nc(C)c(Br)c(C)c3c2N)cc1,51.8%
